In the library only some 2.4% were active in any assay of this set; here they are far more common.
SENP7 block – SENP7 protease inhibitors, primary screen, biochemical, luminescence, uHTS; Sentrin-specific protease 7 (Homo sapiens), Q9BQF6; recombinant SENP7, Z-RLRGG-aminoluciferin luminescence, 40 min; inhibition, % at 5 µM; 1.5% of 330,000 active; AID 434973, 2010;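 active means inhibition above about 50% at the single test dose, limit read from the data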
Target sequence (Q9BQF6 706-1050 limits assumed): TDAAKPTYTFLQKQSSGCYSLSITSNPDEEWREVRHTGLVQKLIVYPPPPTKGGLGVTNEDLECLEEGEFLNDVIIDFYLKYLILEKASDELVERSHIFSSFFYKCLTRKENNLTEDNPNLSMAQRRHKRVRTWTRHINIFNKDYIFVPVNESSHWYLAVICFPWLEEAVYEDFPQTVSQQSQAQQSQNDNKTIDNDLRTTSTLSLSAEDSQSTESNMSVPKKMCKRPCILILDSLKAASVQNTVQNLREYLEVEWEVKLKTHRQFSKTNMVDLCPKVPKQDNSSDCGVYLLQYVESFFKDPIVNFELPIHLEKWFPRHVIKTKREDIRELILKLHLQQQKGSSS
SENP8 block-1 – SENP8 protease inhibitors, primary screen, biochemical, luminescence; purified SENP8, Z-RLRGG-aminoluciferin cleavage; 1.2% of 330,000 active; Sentrin-specific protease 8 (Homo sapiens), Q96LD8; inhibition, % at 10 µM; in the data active means inhibition above about 50%
SENP8 block-2 – human SENP8 protease inhibitors, primary screen, biochemical, fluorescence, Nedd8 protein substrate, uHTS; Sentrin-specific protease 8 (Homo sapiens), Q96LD8; recombinant SENP8; inhibition, % at 20 µM; 0.64% of 360,000 active; AID 602440, 2012; in the data active means inhibition mostly above about 40%, no sharp cut-off; inactive means mostly below about 27%
SENP6 block – SENP6 protease inhibitors, primary screen, biochemical, luminescence, uHTS; Sentrin-specific protease 6 (Homo sapiens), Q9GZR1; Recombinant SENP6 catalytic domain, aminoluciferin luminescence; inhibition, % at 10 µM; 1.8% of 330,000 active; AID 2599, 2010;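 active means inhibition above about 50% at the single tested dose, limit read from the data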
Platelet DG rel – inhibitors of platelet dense granule secretion, primary screen, cell-based, MLPCN, human platelets; human platelet-rich plasma, SFLLRN dense granule ATP release, luminescence; 0.22% of 300,000 active; inhibition, %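 (compounds screened at 7.5 µM in platelet-rich plasma)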;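 active means mean replicate score, as percent of positive control, at or above 50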
SENP8 confirm – SENP8 protease inhibitors, retest, confirmation, biochemical, luminescence, single concentration | shares compounds with SENP7 block | Recombinant SENP8, Z-RLRGG-aminoluciferin luminescence, 60 min | inhibition, % at 12.5 µM | 40% of 6,200 active | AID 488912, 2010;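 active means mean inhibition across replicates above about 50%, limit read from the data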
SENP6 confirm – SENP6 protease inhibitors, confirmation, biochemical, luminescence, single concentration; recombinant SENP6, Z-RLRGG-aminoluciferin luminescence; inhibition, % at 12.5 µM; 58% of 6,200 active; shares compounds with SENP7 block
SENP7 confirm – SENP7 protease inhibitors, retest, confirmation, biochemical, luminescence, single concentration; shares compounds with SENP7 block; recombinant SENP7, Z-RLRGG-aminoluciferin luminescence, 40 min; inhibition, % at 12.5 µM; 69% of 6,200 active
Casp3 select – caspase-3 protease inhibitors, confirmation, selectivity assay for SENP inhibitor project, biochemical, single concentration; shares compounds with SENP7 block; purified caspase-3, Z-DEVD-aminoluciferin luminescence, 60 min; inhibition, % at 12.5 µM; 60% of 6,200 active;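 active means mean inhibition above about 50%, limit read from the data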
Target sequence (P42574 28-227 limits assumed): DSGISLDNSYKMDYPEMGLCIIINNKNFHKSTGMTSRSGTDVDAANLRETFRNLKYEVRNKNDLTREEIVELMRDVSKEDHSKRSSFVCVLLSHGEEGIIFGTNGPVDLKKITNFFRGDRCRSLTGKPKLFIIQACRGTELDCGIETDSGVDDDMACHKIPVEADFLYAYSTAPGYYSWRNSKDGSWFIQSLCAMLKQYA
SENP luc ctr – counter-screen for SENP inhibitors: luminescence interference; shares compounds with SENP7 block; Pre-incubated SENP8/Z-RLRGG-aminoluciferin, luciferase luminescence interference; inhibition, % at 12.5 µM; 39% of 6,200 active;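 active means mean inhibition above about 50% when retested at one dose, limit read from the data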
Each line names hits and unclear results; the compound was inactive in the other large screens (follow-up assays come after a bar, where shown).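 How the source made its calls, unless noted: active means mean inhibition above about 50% in the one-dose retest (limit read from the data); inactive means the rest.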

COc1cccc2c1C(=O)O/C2=C/c1ccc2c(c1)OCO2	SENP7 block 98, SENP8 block-1 88 | SENP8 confirm inactive | SENP6 confirm inactive | SENP7 confirm inactive | Casp3 select 74 | SENP luc ctr inactive
Cc1cccc(-n2c(C)nc3cc(C(=O)N4CCOCC4)ccc32)c1	none
O=C(NCc1ccccc1)c1cc2ccc(O)cc2oc1=O	SENP7 block 95.8, SENP8 block-1 96.5, SENP6 block 95.4 | SENP8 confirm 97.7 | SENP6 confirm 98.4 | SENP7 confirm 101.6 | Casp3 select 97.6 | SENP luc ctr 97.1
CC(=O)Nc1ccc2c(c1)OCCOCCOc1cc(NC(C)=O)ccc1OCCOCCOCCO2	none (no result: SENP8 block-2)
CSc1ccccc1C(=O)Nc1ccc2c(c1)CCC2	SENP6 block 52.4 | SENP8 confirm inactive | SENP6 confirm inactive | SENP7 confirm 77.0 | Casp3 select inactive | SENP luc ctr 54.5
Cc1cccc(NC(=S)NNC(=O)c2csc(C(C)C)c2)c1	SENP7 block 86.9, SENP6 block 77.0 | SENP8 confirm inactive | SENP6 confirm inactive | SENP7 confirm inactive | Casp3 select inactive | SENP luc ctr inactive
CSc1nsc(N/N=C/c2ccc3c(c2)OCO3)c1C#N	SENP7 block 53 | SENP8 confirm inactive | SENP6 confirm inactive | SENP7 confirm inactive | Casp3 select inactive | SENP luc ctr inactive
CCOC(=O)Nc1ccc(C(=O)Oc2ccccc2)c(O)c1	SENP7 block 52.7 | SENP8 confirm inactive | SENP6 confirm inactive | SENP7 confirm 68.8 | Casp3 select inactive | SENP luc ctr inactive
Cc1ccsc1/C=N/NC(=O)c1ccccn1	SENP6 block 61 | SENP8 confirm inactive | SENP6 confirm inactive | SENP7 confirm 78 | Casp3 select 84 | SENP luc ctr 60
COc1cccc(C(=O)NN2CCOCC2)c1	none
CCOC(=O)C1=C(C)NC(C)=C(C(=O)OCC)C1C(=O)OCC(=O)N1CCCCC1C (configuration not stated)	none (no result: Platelet DG rel)
CC(=O)N(/N=C1\Sc2ccccc2C1=O)c1cccc(C)c1	SENP7 block 93, SENP8 block-1 94, SENP6 block 92 | SENP8 confirm inactive | SENP6 confirm 84 | SENP7 confirm 58 | Casp3 select inactive | SENP luc ctr inactive
COCCCNC(=O)COC(=O)c1ccc(-c2nc3ccccc3s2)s1	SENP7 block 85.8, SENP8 block-1 82.4, SENP6 block 85.7 | SENP8 confirm 61.2 | SENP6 confirm 66.5 | SENP7 confirm 91.2 | Casp3 select 78.1 | SENP luc ctr 58.9
COc1cccc(-c2ccc3c(N)c(C(=O)NC4CC4)sc3n2)c1	SENP6 block 60 | SENP8 confirm inactive | SENP6 confirm inactive | SENP7 confirm inactive | Casp3 select inactive | SENP luc ctr inactive
Cc1cc(-n2cnc(-c3cn[nH]c3C)n2)no1	none
N#C/C(=N\Nc1ccc(Cl)c(Cl)c1)C(=O)C1CC1	SENP7 block 76.7, SENP8 block-1 93.3, SENP6 block 96.3 | SENP8 confirm 91.5 | SENP6 confirm 98.4 | SENP7 confirm 100.3 | Casp3 select 86.8 | SENP luc ctr inactive
CC1CCCC(C)N1CCCNC(=O)C1CCCN(S(=O)(=O)N2CCCCC2)C1 (configuration not stated)	none (no result: SENP7 block, SENP8 block-1, SENP6 block, Platelet DG rel)
O=C(COc1ccccc1Cl)NNC(=O)c1ccc2c(=O)n3c(nc2c1)CCC3	none (no result: Platelet DG rel)
CC(C)N(Cc1ccccc1)C(=O)CN1C(=O)NC(Cc2ccccc2)(c2ccccc2)C1=O (configuration not stated)	none
COc1ccc(NS(=O)(=O)c2ccc(NC(=S)NC(=O)c3cccnc3)cc2)nn1	none
Cc1ccc2c(C)ccc(O)c2n1	none
COc1ccc(-c2cc3ccc(O)cc3oc2=O)cc1	SENP7 block 57.9, SENP8 block-1 83.4, SENP6 block 87.6 | SENP8 confirm 72.9 | SENP6 confirm 76.6 | SENP7 confirm 93.2 | Casp3 select 76.1 | SENP luc ctr 62.0
CCOC(=O)c1ccc(-c2ccc3ncnc(NCc4csc(C)n4)c3c2)o1	none (no result: SENP7 block, SENP8 block-1, SENP6 block, Platelet DG rel)
Fc1ccc(/C=N/Nc2ccccn2)cc1	SENP7 block 64, SENP6 block 66 | SENP8 confirm inactive | SENP6 confirm inactive | SENP7 confirm 82 | Casp3 select 56 | SENP luc ctr inactive
CC(C)C(NC(=O)c1ccc(F)cc1)C(=O)NCC1CCCO1 (configuration not stated)	none
COc1ccc2oc(-c3ccccc3)cc(=O)c2c1	none (no result: SENP7 block, SENP8 block-1, SENP6 block, Platelet DG rel)
O=C(Nc1ccc(C(=O)Oc2ccccc2)c(O)c1)c1ccco1	SENP7 block 81.7, SENP8 block-1 73.0, SENP6 block 90.9 | SENP8 confirm 79.8 | SENP6 confirm 80.8 | SENP7 confirm 95.6 | Casp3 select 65.7 | SENP luc ctr inactive
Cc1sc2nc(-c3cccs3)oc(=O)c2c1C	SENP7 block 51 | SENP8 confirm inactive | SENP6 confirm inactive | SENP7 confirm 60 | Casp3 select inactive | SENP luc ctr inactive
COc1ccc(C2CC(c3ccccc3)=NN2C(=O)COC(=O)C2(C)CC2(Cl)Cl)cc1 (configuration not stated)	none
NNC(=O)c1cc(S(=O)(=O)N2CCOCC2)c[nH]1	none (no result: Platelet DG rel)
O=C(N/N=C/c1cc2c(cc1Cl)OCO2)c1ccccn1	SENP6 block 66 | SENP8 confirm inactive | SENP6 confirm inactive | SENP7 confirm inactive | Casp3 select 52 | SENP luc ctr inactive
CSc1cccc(NC(=S)N2CCCN(Cc3ccccc3F)C2)c1	none
CCCNC(=O)c1nn2cc(Br)cnc2c1Br	none
Cc1n[nH]c(C)c1S(=O)(=O)N1CCN(S(=O)(=O)c2cccc(F)c2)CC1	none (no result: Platelet DG rel)
Fc1ccccc1/C=N/Nc1nc2ccccc2o1	SENP7 block 70 | SENP8 confirm inactive | SENP6 confirm inactive | SENP7 confirm inactive | Casp3 select inactive | SENP luc ctr inactive
Cc1nc(Nc2ccccc2)sc1C(=O)c1ccc(F)cc1	none
